Assay [1] is described as follows: qHTS assay to identify aromatase inhibitors - cell viability counter screen (AID 743084;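 further: cells stimulated with testosterone during compound exposure; nearly all actives have a fitted effect of over 55% in size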; further: potency means the concentration at half of the fitted maximal effect). (Quantitative high-throughput screening tests each substance at several concentrations.)
The target in assay [2] is Aryl hydrocarbon receptor (Homo sapiens) (UniProt P35869). The experiment in a line: qHTS assay to identify small molecule that activate the aryl hydrocarbon receptor (AhR) signaling pathway (AID 743085).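 Further: HG2L7.5c1 human HepG2 liver cells with stably integrated DRE-driven firefly reporter; series mostly up to about 70 µM; nearly all actives have a fitted effect of over 15% in size.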 A digest of the protocol: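 HepG2 cells stably carrying a 20-DRE firefly luciferase reporter (HG2L7.5c1) treated with compound for 24 hr at 37C. Luciferase read by ONE-Glo luminescence, with CellTiter-Fluor viability read first.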

Assay [3] deals with Peroxisome proliferator-activated receptor gamma (Homo sapiens) (UniProt P37231). The experiment in a line: qHTS assay to identify small molecule agonists of the peroxisome proliferator-activated receptor gamma (PPARg) signaling pathway (AID 743094; active means well fitted activation curve with a large enough effect in the signal ratio in the repeat runs, not every such curve was filed as active; the % refers to the signal ratio). In short, it runs like this:
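Agonism was assessed in a beta-lactamase reporter system, HEK293H cells with a stably integrated UAS-bla construct under PPARg control; the 17 h treatment at 37C preceded a 1 h room-temperature FRET substrate read.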

Assay [4] in a line: qHTS assay to identify small molecule antagonists of the peroxisome proliferator-activated receptor gamma (PPARg) signaling pathway - cell viability counter screen (AID 743194). Further: nearly all actives have a fitted effect of over 55% in size. Particulars: Potency: co-treated with 50 nM rosiglitazone. In short, it runs like this: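 Cytotoxicity counter screen in PPARg-bla HEK293H cells, same wells as reporter assay. Compounds plus 50 nM rosiglitazone (final) for 17 h at 37 C, then viability read by CellTiter-Glo luminescence.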

Assay [5] in a line: qHTS assay for small molecule agonists of the antioxidant response element (ARE) signaling pathway - cell viability counter screen (AID 743203; calls by dose curve; further: nearly all actives have a fitted effect of over 55% in size; further: potency means the concentration at half of the fitted maximal effect). In short, it runs like this: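 ATP content via CellTiter-Glo luminescence served as the viability measure. Cells: ARE-bla HepG2, 2,000 per well. Exposure: 16 hrs, 37C/5% CO2.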
Assay [6] is described as follows: qHTS assay for small molecule activators of the heat shock response signaling pathway - cell viability counter screen (AID 743209). Further: nearly all actives have a fitted effect of over 50% in size. In short, it runs like this: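 Compounds dissolved in DMSO were added to overnight-plated HSE-bla HeLa cells and left 5 h at 37 C. Cell viability was quantified by luminescence using CellTiter-Glo.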
The nature of assay [7]: qHTS assay for small molecule activators of the heat shock response signaling pathway (AID 743210; active means well fitted activation curve with a large enough effect in the signal ratio in the repeat runs, with a control signal flat, not every such curve was filed as active; the % refers to the signal ratio;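 further: HeLa cells with beta-lactamase reporter driven by heat shock elements; series mostly up to about 63 µM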). In short, it runs like this: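 Following overnight attachment, HSE-bla HeLa cells received test compounds for 5 h at 37 C; beta-lactamase activity was then detected via FRET substrate fluorescence.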
Assay [8] addresses Peroxisome proliferator-activated receptor delta (Homo sapiens) (UniProt Q03181). Briefly: qHTS assay to identify small molecule agonists of the peroxisome proliferator-activated receptor delta (PPARd) signaling pathway (AID 743212; calls by dose curve). A digest of the protocol:
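Tox21 library screened in GeneBLAzer PPARd UAS-bla HEK293H cells. After compound treatment at 37 C, a FRET-based beta-lactamase substrate was applied for 2 h and fluorescence recorded.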

For assay [9] the target is unchanged. The experiment in a line: qHTS assay to identify small molecule antagonists of the peroxisome proliferator-activated receptor delta (PPARd) signaling pathway (AID 743215; active means well fitted inhibition curve with a large enough effect in the signal ratio in the repeat runs, not every such curve was filed as active; the % refers to the signal ratio;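 further: cells stimulated with agonist L165041 at 300 nM final during compound exposure; series mostly up to about 62 µM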). A digest of the protocol: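 Here, a reporter line (HEK293H, beta-lactamase under a UAS) measures PPARd signaling. Compounds are tested against agonist L165041 at 300 nM final concentration over 17 h at 37 C, with fluorescence read after substrate.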

Assay [10] is described as follows: qHTS assay to identify small molecule agonists of the farnesoid-X-receptor (FXR) signaling pathway - cell viability counter screen (AID 743218). Further: nearly all actives have a fitted effect of over 45% in size. A digest of the protocol: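 Quantitative HTS counter screen measuring ATP-based viability via CellTiter-Glo luminescence in HEK 293T cells carrying a UAS-driven beta-lactamase reporter, after 16 h compound exposure at 37 C.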

The nature of assay [11]: qHTS assay to identify small molecule that activate the aryl hydrocarbon receptor (AhR) signaling pathway - cell viability counter screen (AID 743086). Further: series mostly up to about 70 µM; nearly all actives have a fitted effect of over 45% in size. In short, it runs like this: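 HepG2-AhR-luc (HG2L7.5c1) cells, 4000/well, treated 24 h at 37 C with compound; viability measured as CellTiter-Fluor fluorescence after 30 min in the same wells as the luciferase read.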
A short description of assay [12]: qHTS assay for small molecule agonists of the antioxidant response element (ARE) signaling pathway (AID 743202; active means well fitted activation curve with a large enough effect in the signal ratio in the repeat runs, not every such curve was filed as active; the % refers to the signal ratio; further: potency means the concentration at half of the fitted maximal effect). In short, it runs like this:
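HepG2 ARE-bla cells; 16 h treatment at 37 C; FRET-based beta-lactamase fluorescence read after 2 h substrate incubation at room temperature.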

A short description of assay [13]: qHTS assay to identify small molecule antagonists of the peroxisome proliferator-activated receptor delta (PPARd) signaling pathway - cell viability counter screen (AID 743213). Further: nearly all actives have a fitted effect of over 50% in size. Further: potency means the concentration at half of the fitted maximal effect. A digest of the protocol: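 In this counter screen, HEK293H cells carrying a UAS-beta-lactamase reporter are co-treated with test compounds and 300 nM L165041 (final) for 17 h at 37 C; cell viability is quantified by CellTiter-Glo luminescence.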

Assay [14] can be described thus: qHTS assay to identify small molecule antagonists of the farnesoid-X-receptor (FXR) signaling pathway - cell viability counter screen (AID 743221; active means well fitted cell-killing curve with a large enough effect in the repeat runs, not every such curve was filed as active; further: nearly all actives have a fitted effect of over 50% in size). A digest of the protocol: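 GeneBLAzer FXR-UAS-bla HEK 293T cells, compound plus chenodeoxycholic acid (50 uM final), 16 h at 37 C. CellTiter-Glo added to the same wells after the beta-lactamase read; luminescence read after 30 min at room temperature as viability.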

Assay [15] has as its target Vitamin D3 receptor (Homo sapiens) (UniProt P11473). Briefly: qHTS assay to identify small molecule agonists of the vitamin D receptor (VDR) signaling pathway (AID 743222; calls by dose curve). A digest of the protocol:
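Tox21 cell reporter format: VDR-bla line, 16 h compound exposure in 5% CO2 at 37C, then fluorescence intensity after 2 h with LiveBLAzer B/G FRET substrate.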

The target is the same in assay [16]. Briefly: qHTS assay to identify small molecule antagonists of the vitamin D receptor (VDR) signaling pathway (AID 743223; active means well fitted inhibition curve with a large enough effect in the signal ratio in the repeat runs, not every such curve was filed as active; the % refers to the signal ratio). In short, it runs like this:
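VDR-bla cells were treated with compound plus 3 nM final 1alpha,25-dihydroxyvitamin D3 for 16 h at 37C. Beta-lactamase reporter read by B/G FRET substrate fluorescence after 2 h at room temperature. qHTS format.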

Assay [17] can be described thus: qHTS assay to identify small molecule agonists of the peroxisome proliferator-activated receptor delta (PPARd) signaling pathway - cell viability counter screen (AID 743211). Further: nearly all actives have a fitted effect of over 55% in size. Further: potency means the concentration at half of the fitted maximal effect. In short, it runs like this:
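PPARd-bla HEK293H cells (3000/well) were pre-incubated 5 h at 37 C, then exposed to compound for 17 h at 37 C. After 2 h with LiveBLAzer substrate, CellTiter-Glo was added to the same wells; luminescence read after 30 min at room temperature.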

Assay [18] concerns the target Peroxisome proliferator-activated receptor gamma (Homo sapiens) (UniProt P37231). The experiment in a line: qHTS assay to identify small molecule antagonists of the peroxisome proliferator-activated receptor gamma (PPARg) signaling pathway (AID 743191; calls by dose curve; further: nearly all actives have a fitted effect of over 30% in size; further: potency means the concentration at half of the fitted maximal effect). A digest of the protocol: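 GeneBLAzer PPARg UAS-bla HEK293H cells, 5 h post-plating, exposed to compounds 17 h at 37C. LiveBLAzer B/G FRET substrate added for 1 h at room temperature; beta-lactamase reporter read by fluorescence intensity.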

Assay [19] concerns the target Bile acid receptor (Homo sapiens) (UniProt Q96RI1). The experiment in a line: qHTS assay to identify small molecule agonists of the farnesoid-X-receptor (FXR) signaling pathway (AID 743220; active means well fitted activation curve with a large enough effect in the signal ratio in the repeat runs, not every such curve was filed as active; the % refers to the signal ratio). In short, it runs like this: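 FXR-UAS-bla HEK 293T cells carrying a UAS-driven beta-lactamase reporter were plated for 5 h at 37C/5% CO2, then exposed to DMSO-dissolved Tox21 10K compounds for 16 h at 37C. A LiveBLAzer B/G FRET substrate was loaded for 2 h at room temperature before fluorescence reading.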

Assay [20] shares this target. Briefly: qHTS assay to identify small molecule antagonists of the farnesoid-X-receptor (FXR) signaling pathway (AID 743217; active means well fitted inhibition curve with a large enough effect in the signal ratio in the repeat runs, not every such curve was filed as active; the % refers to the signal ratio; further: potency means the concentration at half of the fitted maximal effect). In short, it runs like this: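 Test compounds are pin-transferred onto FXR-bla HEK 293T cells, then chenodeoxycholic acid is added at 50 uM final. After 16 h at 37 °C, LiveBLAzer B/G substrate is applied for 2 h at room temperature and fluorescence read.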

The structures appear in SMILES notation. Values joined by “and” are separate entries in the source; they are usually repeats but may differ in a detail not shown here. Equal entries are not always repeated. Records with an inconclusive call do not appear. Some compounds were tested as several samples or in several runs, with calls that do not always agree. Active and inactive are the calls of the source. Unless noted, the call rests on the fitted dose curve; in most records, active means well fitted curve in the direction sought with a large enough effect in the repeat runs; inconclusive means weak or mixed curves; inactive means no such curve, though single readings can be large; an effect the other way counts as inactive or inconclusive.

Bile acid receptor (Homo sapiens), sequence (Q96RI1 whole entry, looked up): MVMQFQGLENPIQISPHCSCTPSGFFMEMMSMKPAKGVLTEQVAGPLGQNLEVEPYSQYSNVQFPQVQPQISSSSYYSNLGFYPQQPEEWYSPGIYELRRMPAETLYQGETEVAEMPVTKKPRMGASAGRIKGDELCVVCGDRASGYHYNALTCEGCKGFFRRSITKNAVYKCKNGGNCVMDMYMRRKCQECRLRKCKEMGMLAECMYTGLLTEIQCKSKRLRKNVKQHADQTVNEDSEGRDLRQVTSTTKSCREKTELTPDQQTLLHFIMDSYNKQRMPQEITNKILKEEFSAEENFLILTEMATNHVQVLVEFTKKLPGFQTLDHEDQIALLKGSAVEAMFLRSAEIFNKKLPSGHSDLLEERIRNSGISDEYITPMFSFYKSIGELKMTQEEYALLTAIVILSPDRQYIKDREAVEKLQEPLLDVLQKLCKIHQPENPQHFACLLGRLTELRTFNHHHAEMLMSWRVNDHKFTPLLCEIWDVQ
Peroxisome proliferator-activated receptor delta (Homo sapiens), sequence (Q03181 whole entry, looked up): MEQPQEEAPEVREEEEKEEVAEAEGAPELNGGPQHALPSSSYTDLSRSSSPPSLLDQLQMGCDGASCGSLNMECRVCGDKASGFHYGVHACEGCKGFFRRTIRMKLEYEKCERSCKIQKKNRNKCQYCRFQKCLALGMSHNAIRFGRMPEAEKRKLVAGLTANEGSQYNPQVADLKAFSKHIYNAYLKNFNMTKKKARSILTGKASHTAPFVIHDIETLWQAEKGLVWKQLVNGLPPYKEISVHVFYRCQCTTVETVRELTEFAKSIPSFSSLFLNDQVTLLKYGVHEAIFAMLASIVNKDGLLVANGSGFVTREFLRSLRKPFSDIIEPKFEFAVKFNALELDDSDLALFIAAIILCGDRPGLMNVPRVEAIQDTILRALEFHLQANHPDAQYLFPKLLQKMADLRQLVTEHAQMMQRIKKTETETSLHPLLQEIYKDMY
Vitamin D3 receptor (Homo sapiens), sequence (P11473 whole entry, looked up): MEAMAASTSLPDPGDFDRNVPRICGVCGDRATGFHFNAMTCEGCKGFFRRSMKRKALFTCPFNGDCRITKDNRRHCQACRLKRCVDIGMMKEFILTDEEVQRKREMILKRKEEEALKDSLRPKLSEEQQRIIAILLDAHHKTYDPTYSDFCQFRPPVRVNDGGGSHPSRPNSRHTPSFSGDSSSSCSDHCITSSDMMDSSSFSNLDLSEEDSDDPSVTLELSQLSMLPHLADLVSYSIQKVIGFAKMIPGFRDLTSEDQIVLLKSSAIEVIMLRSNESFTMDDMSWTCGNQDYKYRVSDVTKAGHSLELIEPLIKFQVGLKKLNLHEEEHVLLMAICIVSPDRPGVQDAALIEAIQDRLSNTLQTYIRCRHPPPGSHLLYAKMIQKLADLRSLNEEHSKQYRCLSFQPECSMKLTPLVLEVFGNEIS
Peroxisome proliferator-activated receptor gamma (Homo sapiens), sequence (P37231 whole entry, looked up): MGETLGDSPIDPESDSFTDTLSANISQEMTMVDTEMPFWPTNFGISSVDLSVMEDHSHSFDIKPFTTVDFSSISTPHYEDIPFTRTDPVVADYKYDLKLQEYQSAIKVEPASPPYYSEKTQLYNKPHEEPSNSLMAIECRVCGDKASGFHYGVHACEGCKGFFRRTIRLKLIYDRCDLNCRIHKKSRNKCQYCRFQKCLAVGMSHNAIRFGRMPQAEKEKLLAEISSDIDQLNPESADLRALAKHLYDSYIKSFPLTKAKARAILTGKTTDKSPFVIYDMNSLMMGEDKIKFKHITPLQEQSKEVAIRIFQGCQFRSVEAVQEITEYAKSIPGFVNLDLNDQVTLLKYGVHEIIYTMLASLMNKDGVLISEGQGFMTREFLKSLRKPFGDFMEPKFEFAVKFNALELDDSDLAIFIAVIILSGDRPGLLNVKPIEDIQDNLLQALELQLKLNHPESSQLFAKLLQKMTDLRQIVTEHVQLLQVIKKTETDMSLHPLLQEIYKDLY
Aryl hydrocarbon receptor (Homo sapiens), sequence (P35869 whole entry, looked up): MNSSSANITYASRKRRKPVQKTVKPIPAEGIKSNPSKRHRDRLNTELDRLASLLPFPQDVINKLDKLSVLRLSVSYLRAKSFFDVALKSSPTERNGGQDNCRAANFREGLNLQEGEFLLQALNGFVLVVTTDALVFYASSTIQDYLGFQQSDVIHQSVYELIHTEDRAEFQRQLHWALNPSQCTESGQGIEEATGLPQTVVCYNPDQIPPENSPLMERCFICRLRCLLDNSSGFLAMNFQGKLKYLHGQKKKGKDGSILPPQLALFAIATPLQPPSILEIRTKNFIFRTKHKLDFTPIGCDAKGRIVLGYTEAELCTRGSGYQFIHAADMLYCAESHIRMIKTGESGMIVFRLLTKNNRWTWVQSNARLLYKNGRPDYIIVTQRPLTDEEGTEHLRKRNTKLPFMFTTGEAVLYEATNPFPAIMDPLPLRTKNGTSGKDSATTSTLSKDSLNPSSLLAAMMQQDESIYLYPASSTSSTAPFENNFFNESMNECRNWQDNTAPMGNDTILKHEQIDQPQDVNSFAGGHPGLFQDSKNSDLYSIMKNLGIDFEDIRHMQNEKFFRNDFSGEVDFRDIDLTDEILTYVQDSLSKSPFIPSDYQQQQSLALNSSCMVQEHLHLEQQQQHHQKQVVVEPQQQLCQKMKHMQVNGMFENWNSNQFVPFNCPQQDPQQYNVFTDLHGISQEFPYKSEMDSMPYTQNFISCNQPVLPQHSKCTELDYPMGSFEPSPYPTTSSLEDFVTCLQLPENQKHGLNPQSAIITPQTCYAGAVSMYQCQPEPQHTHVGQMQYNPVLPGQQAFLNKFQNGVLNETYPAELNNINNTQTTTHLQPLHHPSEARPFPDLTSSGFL

On to `C[C@H](N)[C@H](O)c1ccc(O)c(O)c1`, for which the Potency result in [1], in [2], in [3], in assay [4], in [5] and in assay [6] was “inactive” each time. Also, the Potency entry in [7], in assay [9] and in assay [10] was “inactive” each time. In addition, the molecule was called inactive in assay [8].

As to `CC(C)(c1ccccc1)c1cc(-n2nc3ccccc3n2)c(O)c(C(C)(C)c2ccccc2)c1`, the Potency entry in [1], in [2], in assay [11], in [12], in assay [6] and in assay [13] was “inactive” each time. In addition, the Potency entry in assay [9], in assay [10], in assay [14] and in assay [16] was “inactive” each time. Moreover, the result in [8] and in assay [15] was inactive.

As to `OC[P+](CO)(CO)CO`, the Potency in assay [1] was 61.8 µM (active) and inactive; in assay [12], 12.3 µM (active) and 8.63 µM (active). Moreover, the Potency result in [2], in assay [3], in assay [4], in assay [5], in assay [6] and in assay [7] was “inactive” each time. Also, the Potency entry in assay [17], in assay [13], in assay [10] and in assay [16] was “inactive” each time. Further, the outcome in [8] and in assay [15] was inactive.

As for `ClCc1ccccc1Cl`, the Potency result in assay [1], in assay [2], in assay [3], in assay [18], in [4] and in assay [5] was “inactive” throughout. In addition, the Potency entry in assay [6], in [17] and in assay [10] was “inactive” throughout. The molecule was classed as inactive in assay [19] and in [15].

`CCC1(CCC(C)C)C(=O)NC(=O)NC1=O`: the Potency entry in assay [1], in assay [2], in assay [3], in assay [18], in assay [4] and in assay [12] was “inactive” throughout. Moreover, the Potency result in assay [5], in assay [6], in assay [7], in [13] and in [9] was “inactive” in each case. Further, the molecule was classed as inactive in [8] and in assay [19].

`CC(C)c1ccc(OP(=O)(Oc2ccc(C(C)C)cc2)Oc2ccc(C(C)C)cc2)cc1`: the Potency result in assay [1], in assay [2], in [4], in assay [5], in [6] and in [7] was “inactive” throughout. Moreover, the Potency was 38.9 µM (active) in [18]; 27.7 µM (active) and 43.7 µM (active) and 27.5 µM (active) in assay [17]; 4.89 µM (active) in [13]; 22 µM (active) in assay [20]. The outcome in assay [19] and in [15] was inactive.

For the molecule `CC(C)CCON=O`, the Potency entry in assay [1], in assay [2], in [3], in [18], in assay [4] and in assay [12] was “inactive” throughout. In addition, the Potency entry in assay [5], in assay [6], in [7], in [17], in assay [13] and in [9] was “inactive” each time. Moreover, the Potency result in assay [10] and in assay [14] was “inactive” each time. Also, the outcome in assay [8] and in [15] was inactive.

For `CCCCNC(=O)OCC#CI`, the Potency was 6.08 µM (active) and 17.2 µM (active) in assay [1]; 21.7 µM (active) in assay [5]. Further, the Potency result in assay [2], in assay [11], in assay [6] and in assay [20] was “inactive” in each case. In addition, the outcome in assay [19] was inactive.

`COC(=O)C1(O)c2ccccc2-c2ccccc21`: the Potency result in assay [1], in assay [2], in assay [11], in [4], in assay [5] and in assay [17] was “inactive” throughout. Further, the Potency entry in [13], in [9], in [10] and in assay [14] was “inactive” throughout. Further, the result in [8] and in [15] was inactive.

Turning to `CCCCCl`, the Potency result in [1], in assay [2], in [3], in [18], in assay [4] and in [6] was “inactive” in each case. Further, the Potency entry in [7], in [17], in [13], in [9] and in assay [10] was “inactive” in each case. For the same molecule, the molecule was called inactive in assay [8], in assay [19] and in assay [15].

On to `COc1ccc(C(O)(c2cncnc2)C2CC2)cc1` (configuration not stated), for which the Potency entry in [1], in [2], in assay [3], in assay [18], in assay [4] and in assay [12] was “inactive” each time. Further, the Potency result in assay [6], in [13], in assay [20] and in [10] was “inactive” each time. In addition, the molecule was classed as inactive in assay [19] and in assay [15].

`O=C(N[C@H]1CN2CCC1CC2)c1ccc2c(c1)OCCO2`: the Potency entry in [1], in [2], in assay [18], in assay [4], in assay [12] and in assay [6] was “inactive” throughout. Also, the Potency entry in assay [7], in assay [17], in assay [13], in [10] and in assay [14] was “inactive” throughout. In assay [8], the molecule was classed as inactive.

Take `CC(C)(C#N)C(C)(C)C#N`: the Potency entry in [1], in [2], in assay [4], in assay [12], in assay [5] and in [6] was “inactive” each time. Also, the Potency entry in assay [7], in assay [17], in [9] and in assay [10] was “inactive” each time. In addition, the outcome in assay [8] and in assay [19] was inactive.

(Values after PubChem BioAssay (Tox21).)
